EBV LMP1 NFkB: inhibitors of Epstein-Barr LMP1-induced NF-kappaB reporter; LMP1-induced NF-kappaB luciferase reporter cells, luminescence; inhibition, % at 12.5 µM; 350,000 tested, 0.69% active; AID 504558; in the data active = inhibition above about 41%;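 note: 0% = neutral control wells and 100% = reference inhibitor control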
TROY NFkB inh: inhibitors of TROY-dependent NF-kB signaling. Q293 LMP1-TROYcd NF-kB luciferase reporter, 4 h. inhibition, % at 10 µM. 360,000 tested, 0.98% active. AID 1347056;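 active = compounds whose plate-normalised and pattern-corrected inhibition of the luciferase reporter signal at the single screening dose is 50% or more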
Shn3 inh set2: Schnurri-3 reporter inhibition in Clone20 osteoblasts. Clone20 osteoblast Shn3 3'UTR firefly luciferase, 24 h. inhibition, % at 12.5 µM. 360,000 tested, 0.52% active;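 active = mean inhibition of at least 75% with every replicate also reaching 75%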;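 note: 0% = median of neutral control wells and 100% = pilot-screen positive control compound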
Peg3 prom inh: reduces Peg3 promoter-driven luciferase expression in HeLa; HeLa PEG-Prom luciferase reporter, luminescence, overnight; 360,000 tested, 1.7% active; inhibition, % at 20 µM;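 active = inhibition of at least 50% at 20 µM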
TWEAK Fn14 block: TWEAK-Fn14 signaling inhibition; 360,000 tested, 2% active; AID 1159606; TWEAK-stimulated Fn14 reporter cells, luciferase luminescence, 8 h; inhibition, % at 10 µM; in the data active = inhibition above about 50%
TRPM1 prom inh: reduces MITF-dependent TRPM1 promoter luciferase signal; SK-MEL-5 TRPM1 promoter luciferase, 24 h; inhibition, % at 12.5 µM; 330,000 tested, 0.83% active; AID 488899;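 active = mean inhibition across replicates of 60% or more, whatever share of single replicates reaches that level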
An asterisk follows results filed as active; ? = inconclusive; nt = no result given. In the library only some 4.1% were active in any assay of this set; here they are far more common.

SMILES	EBV LMP1 NFkB	TROY NFkB inh	Shn3 inh set2	Peg3 prom inh	TWEAK Fn14 block	TRPM1 prom inh
O=C1CC2(CCCC2)C(=O)N1CN1CCN(S(=O)(=O)c2ccc(Cl)c(Cl)c2)CC1	-1	-3	-12	0	-7	-7
Cc1cc(C(=O)COC(=O)c2cccc(NS(C)(=O)=O)c2)c(C)n1CC1CCCO1 (centres undefined)	?	76*	45	39	92*	26
Cc1ccc(N2C(=O)C3C4CC(=O)C(c5ccccc54)C3C2=O)cc1C (centres undefined)	2	5	-2	17	8	2
CC(=O)c1ccc(NC(=O)c2ccc(C)c(S(=O)(=O)N3CCOCC3)c2)cc1	-5	-9	-5	-25	-6	-3
COc1ccc(CCNC(=O)CCC2COc3ccccc3O2)cc1OC (centres undefined)	1	12	8	9	-8	6
N#Cc1cccc(-c2csc(C(O)(c3ccccc3)C(F)(F)F)n2)c1 (centres undefined)	nt	4	2	33	-5	nt
Nc1ccccc1SCC(=O)Nc1ccc2c(c1)OCCO2	-43	58*	-64	-193	68*	-9
Cc1ccc(C(=O)N2CCN(c3ccc(NC(=O)c4ccc5c(c4)OCCO5)cc3)CC2)cc1	19	57*	70	27	76*	47
CC(C)(C)NC(=O)C(c1ccccn1)N(C(=O)c1csnn1)C1CCCC1 (centres undefined)	-2	12	-2	-5	5	1
CNC(=O)CC1C(=O)N(c2ccc(F)cc2)C(=S)N1NC(=O)c1ccc(Br)cc1 (centres undefined)	2	10	9	-94	1	1
N=c1c(-c2nc3ccccc3[nH]2)cc(C(=O)c2cccs2)nn1-c1ccccc1	42*	-14	-14	6	-25	7
Cc1ccc(CNC(=O)c2cc(-c3ccccc3C)nn2CC2CC(c3cccnc3)=NO2)cc1 (centres undefined)	-8	5	92*	14	-2	-15
COc1ccc(N=C2SC(CC(=O)Nc3cccc(Cl)c3)C(=O)N2Cc2ccco2)cc1 (centres undefined)	-6	9	31	35	53*	16
COc1ccccc1NC(=O)Nc1nc(C(N)Cc2ccc(C(F)(F)F)cc2)cs1 (centres undefined)	nt	18	82*	96*	22	nt
O=C(O)c1ccc(S(=O)(=O)N2CCSCC2)cc1	-7	-4	-59	18	9	7
CC1CCCC(C)N1C(=O)Cn1nnc(-c2ccc([N+](=O)[O-])cc2)n1 (centres undefined)	-3	13	12	14	14	9
Cc1ccc(-n2c3c(cc(C(=O)NCC(=O)c4ccccc4)c2=O)C(=O)CCC3)cc1	2	15	-10	17	93*	2
CC1=CC(=O)c2ccccc2C1=O	11	15	3	17	10	43
C/C(=N\NC(N)=S)C1=CCC2C3CC[C@H]4CC(O)CC[C@]4(C)C3CC[C@]12C (some centres undefined)	-20	25	66	0	13	30
CCOc1ccccc1N1CCN(C(=O)CSc2ccc3c(c2)OCCO3)CC1	-8	7	8	7	-12	-1
Cc1cccc(N/C=C/C(=O)c2cccs2)c1C	-7	-18	-22	-205	58*	-6
Cc1cccnc1C1=NOC(Cc2ccccc2)C(=O)N1Cc1ccccc1F (centres undefined)	nt	-4	8	9	-1	nt
CC(C)Cc1ccc(S(=O)(=O)N2CCOCC2)cc1	-6	-12	-20	6	-9	3
O=C1CC(Sc2nnnn2-c2ccccc2)C(=O)N1c1cccc(Cl)c1 (centres undefined)	-7	9	90*	116*	-14	16
O=C1CCCc2c1cc(C(=O)NCc1ccco1)c(=O)n2-c1ccccc1	-2	-2	1	18	5	6
SMILES	EBV LMP1 NFkB	TROY NFkB inh	Shn3 inh set2	Peg3 prom inh	TWEAK Fn14 block	TRPM1 prom inh
Fc1ccccc1-c1csc(=Nc2cccnc2)n1CCCn1ccnc1	2	25	52	-67	55*	-10
CN(C)c1nc(C=C(C#N)C#N)c(Cl)n1-c1ccc(F)cc1	-47	16	97*	110*	72*	101*
COc1cccc(NC(=O)CSc2ccc3nnc(-c4ccccn4)n3n2)c1	1	3	10	4	-2	-1
COc1cc2nc(N(CCCN(C)C)C(=O)c3ccc(S(=O)(=O)N(C)C4CCCCC4)cc3)sc2cc1OC	-12	6	-8	-24	1	6
Cc1ccccc1NC(=O)C(C)Sc1nnc(CN2CCCC2)n1Cc1ccccc1 (centres undefined)	4	10	-14	-9	-6	nt
N#CCCn1ccc(NC(=O)c2ccc(Cl)cc2)n1	0	nt	-11	-23	67*	-8
COc1ccc(-c2cc(C(F)(F)F)nc(S(=O)(=O)CCC(=O)N3CCOCC3)n2)cc1	-5	49	5	103*	75*	19

Screens as filed in PubChem BioAssay.
